The panel holds about 83,000 compounds, 20% with a hit somewhere; the sample as a whole holds those more often.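 The endpoint reported here, percent growth, reads 100 for growth as untreated, 0 for no net growth and -100 for all cells dead.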 Values without a mark were called inactive. The source made the active and inactive calls. Rule for the calls: active = growth percent below 10; inactive = the rest.
Tested on: MDA-MB-468 breast
Test: NCI-60 one-dose screen, 48 h (100 = growth as untreated, 0 = no growth, -100 = all killed)
Settings: 10 µM unless noted

| Structure (SMILES) | growth |
| --- | --- |
| C/C(=C(\c1ccc(OCCCN(C)C)cc1)c1ccc(OC(=O)Cc2ccccc2)cc1)c1ccc(Cl)cc1 | 84.1% |
| C#C[C@@]1(O)[C@@H](CO)O[C@@H](n2cc(C(F)(F)F)c3c(N)ncnc32)[C@@H]1O | -56.3% (active) |
| COc1cc(/C=C2\SC(=S)N(/C=C/c3nc4ccccc4[nH]c3=O)C2=O)cc(OC)c1OC | 81.2% |
